From PubChem BioAssay
Activity calls are given as the source filed them.

Assays:
Albumin (Bos taurus) = Albumin (Bos taurus) (UniProt P02769); test: bovine serum albumin binders on microarray, profiling panel, artefact control for SMM control protein annotation, biochemical, small-molecule microarray, Alexa647 label, 635/667 nm fluorescence (AID 1118); details: BSA-A647 binding, fluorescence 635 nm, higher = more signal;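 further: score merges 667 nm emission intensity and signal-to-noise per printed compound spot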
[1] = small-molecule microarray binders of probe aXIP, primary screen, biochemical, NeuroSMM set, 635/667 nm fluorescence (AID 1119); details: higher = more signal, called active from +8 up or from −8 down;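 further: probe is the protein aXip251-270 applied at 1 µg/mL to compound-printed slides; binding of probe to printed compounds measured as 667 nm fluorescence plus signal to noise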
[2] = small-molecule binders of probe aNOTCH3, primary screen, biochemical, small-molecule microarray, 635/667 nm fluorescence (AID 1120); details: higher = more signal;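 further: probe is a biotin-tagged antibody raised against NOTCH3 rather than NOTCH3 protein; score merges spot fluorescence near 667 nm with spot signal to noise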
[3] = small-molecule binders of probe aNOTCH2, primary screen, biochemical, small-molecule microarray, 635/667 nm fluorescence (AID 1121); details: higher = more signal;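 further: score merges feature fluorescence read at 667 nm with its signal to noise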
[4] = biological target: Carbonic anhydrase 2 (Homo sapiens) (UniProt P00918); test: CAII small-molecule binders, profiling panel, biochemical, small-molecule microarray, Alexa647-labelled CAII (AID 1122); details: CAII-A647 binding fluorescence, higher = more signal
[5] = COS7 lysate on small-molecule microarray, probe aHis, 635 nm (AID 1123); details: COS7 cell lysate, fluorescence, higher = more signal;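 further: z-score combines 667nm fluorescence intensity with signal-to-noise per printed compound spot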
[6] = compound binding in COS7 lysate, probe aLAP1, primary screen, cell lysate, small-molecule microarray (AID 1124); details: probe aLAP1, fluorescence, higher = more signal;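 further: lysate comes from COS7 cells expressing LAP1 and is applied at 0.3 µg/mL; score merges spot fluorescence near 667 nm with signal-to-noise over triplicate slides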
Sam68 (KHDRBS1) = test: Sam68 small-molecule binders, primary screen, biochemical, small-molecule microarray, 635 nm fluorescence (AID 1125); details: small-molecule microarray binding, higher = more signal;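 further: score merges 667 nm channel intensity with signal to noise over triplicate slides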
[7] = test system: Chordin-like protein 2 (CHRDL2); test: CHRDL2 small-molecule binders, primary screen, biochemical, small-molecule microarray, 635 nm fluorescence (AID 1126); details: small-molecule microarray binding, fluorescence 635 nm; higher = more signal;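 further: printed compound slides probed with Chrdl2 protein at 4 µg/mL for 1 h at 4 C; score merges 667 nm emission intensity with signal to noise over three replicate slides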
[8] = biological target: Concanavalin-A (Canavalia ensiformis) (UniProt P02866); test: ConA small-molecule binders, primary screen, artefact control for SMM control protein annotation, biochemical, small-molecule microarray, Alexa647 label, 635 nm (AID 1127); details: ConA-A647 binding fluorescence, higher = more signal;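 further: z combines 667 nm emission intensity with signal-to-noise across three replicate slides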
[9] = anti-His antibody binders, primary screen, artefact control for SMM control protein annotation, biochemical, small-molecule microarray, 635 nm fluorescence (AID 1128); details: anti-His Alexa647 antibody binding, higher = more signal;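 further: score merges feature fluorescence with signal-to-noise for each printed compound spot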
[10] = test system: Human papillomavirus type 1a E7 protein (residues 1-88); test: HPV1a E7 small-molecule binders, primary screen, biochemical, small-molecule microarray, residues 1-88, 635 nm (AID 1129); details: small-molecule microarray binding, fluorescence 635 nm; higher = more signal
[11] = biological target: Focal adhesion kinase 1 (Homo sapiens) (UniProt Q05397); test: small-molecule microarray binders of FAK, primary screen, biochemical, 635/667 nm fluorescence, BSA, DTT (AID 1130); details: PTK2 binding, 635 nm fluorescence, higher = more signal;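 further: composite of spot emission at 667 nm and signal to noise over triplicate slides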
[12] = test system: Fibrinogen (Alexa647-labelled); test: fibrinogen binders on compound microarrays, profiling panel, artefact control for SMM control-protein annotation, biochemical, small-molecule microarray, 635/667 nm fluorescence (AID 1131); details: fibrinogen-A647 binding fluorescence, higher = more signal;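 further: z-score merges 667 nm fluorescence with per-spot signal-to-noise over triplicate slides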
[13] = biological target: Follistatin (Homo sapiens) (UniProt P19883); test: follistatin binders on small-molecule microarrays, primary screen, biochemical, small-molecule microarray, 635/667 nm fluorescence (AID 1132); details: FST binding, 635 nm fluorescence, higher = more signal
[14] = biological target: Fibroblast growth factor 2 (Homo sapiens) (UniProt P09038); test: FGF2 binders on small-molecule microarrays, primary screen, biochemical, small-molecule microarray, 635/667 nm fluorescence (AID 1133); details: small-molecule microarray binding, FGF2, fluorescence 635/667; higher = more signal
[15] = mitochondrial membrane potential change in A549 cells, profiling panel, cell-based, JC-1 fluorescence, basal, 24 h, 100 nL (AID 1138); details: higher = more signal;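 further: A549 lung adenocarcinoma cells under basal conditions with no added stimulus; test concentration not given here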
Lefty1 = Lefty1 binders on small-molecule microarrays, primary screen, biochemical, small-molecule microarray, 635/667 nm fluorescence (AID 1139); details: small-molecule microarray binding, fluorescence 635/667; higher = more signal
[16] = test system: wheat germ agglutinin (Triticum aestivum), Alexa647-labelled; test: wheat germ agglutinin binders on compound microarrays, profiling panel, artefact control for SMM control-protein annotation, biochemical, small-molecule microarray, 635/667 nm fluorescence (AID 1140); details: WGA-A647 binding, 635 nm fluorescence, higher = more signal;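 further: score merges 667 nm feature emission with signal to noise over triplicate slides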
[17] = biological target: Luciferin 4-monooxygenase (Photinus pyralis) (UniProt P08659); test: firefly luciferase enzyme inhibitors, primary screen, biochemical, luminescence, purified enzyme, 2006 set (AID 1141); details: SteadyGlo luminescence, 30 min, higher = more signal, called active from +8 up or from −8 down;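 further: cell-free assay with purified firefly luciferase at 100 ng per well in PBS; test concentration not given here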
Sequence of Luciferin 4-monooxygenase (Photinus pyralis) (P08659 whole entry, looked up): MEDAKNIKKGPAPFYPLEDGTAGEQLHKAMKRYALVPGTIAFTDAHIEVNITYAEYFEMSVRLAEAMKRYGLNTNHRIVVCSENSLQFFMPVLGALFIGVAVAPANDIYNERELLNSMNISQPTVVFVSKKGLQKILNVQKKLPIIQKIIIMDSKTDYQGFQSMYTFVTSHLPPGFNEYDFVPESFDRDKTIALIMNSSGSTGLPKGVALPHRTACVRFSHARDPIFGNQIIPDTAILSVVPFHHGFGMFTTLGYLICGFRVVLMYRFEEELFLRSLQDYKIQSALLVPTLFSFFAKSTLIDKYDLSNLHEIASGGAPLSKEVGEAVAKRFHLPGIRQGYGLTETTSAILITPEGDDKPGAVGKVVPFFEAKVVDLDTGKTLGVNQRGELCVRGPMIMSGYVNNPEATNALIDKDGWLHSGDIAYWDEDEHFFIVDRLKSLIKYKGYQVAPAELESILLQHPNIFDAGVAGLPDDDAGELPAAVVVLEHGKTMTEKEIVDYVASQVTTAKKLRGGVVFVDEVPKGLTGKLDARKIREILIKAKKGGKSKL

Sequence of Fibroblast growth factor 2 (Homo sapiens) (P09038 whole entry, looked up): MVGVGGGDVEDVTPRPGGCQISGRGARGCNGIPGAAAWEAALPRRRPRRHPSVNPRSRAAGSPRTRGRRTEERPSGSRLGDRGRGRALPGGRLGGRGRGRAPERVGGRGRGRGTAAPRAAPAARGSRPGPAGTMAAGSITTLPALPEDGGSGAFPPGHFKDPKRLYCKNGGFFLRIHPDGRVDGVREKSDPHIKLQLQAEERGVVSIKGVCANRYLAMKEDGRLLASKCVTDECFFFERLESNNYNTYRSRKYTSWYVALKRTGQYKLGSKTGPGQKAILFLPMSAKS
Sequence of Concanavalin-A (Canavalia ensiformis) (P02866 whole entry, looked up): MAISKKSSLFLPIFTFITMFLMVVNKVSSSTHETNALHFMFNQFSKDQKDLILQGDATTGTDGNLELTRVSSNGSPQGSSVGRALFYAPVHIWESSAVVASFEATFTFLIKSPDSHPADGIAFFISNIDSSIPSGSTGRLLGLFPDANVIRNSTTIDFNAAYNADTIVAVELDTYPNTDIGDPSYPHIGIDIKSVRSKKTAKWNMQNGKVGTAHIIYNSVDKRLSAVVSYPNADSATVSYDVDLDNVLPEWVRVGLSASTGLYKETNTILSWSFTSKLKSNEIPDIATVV
Sequence of Focal adhesion kinase 1 (Homo sapiens) (Q05397 whole entry, looked up): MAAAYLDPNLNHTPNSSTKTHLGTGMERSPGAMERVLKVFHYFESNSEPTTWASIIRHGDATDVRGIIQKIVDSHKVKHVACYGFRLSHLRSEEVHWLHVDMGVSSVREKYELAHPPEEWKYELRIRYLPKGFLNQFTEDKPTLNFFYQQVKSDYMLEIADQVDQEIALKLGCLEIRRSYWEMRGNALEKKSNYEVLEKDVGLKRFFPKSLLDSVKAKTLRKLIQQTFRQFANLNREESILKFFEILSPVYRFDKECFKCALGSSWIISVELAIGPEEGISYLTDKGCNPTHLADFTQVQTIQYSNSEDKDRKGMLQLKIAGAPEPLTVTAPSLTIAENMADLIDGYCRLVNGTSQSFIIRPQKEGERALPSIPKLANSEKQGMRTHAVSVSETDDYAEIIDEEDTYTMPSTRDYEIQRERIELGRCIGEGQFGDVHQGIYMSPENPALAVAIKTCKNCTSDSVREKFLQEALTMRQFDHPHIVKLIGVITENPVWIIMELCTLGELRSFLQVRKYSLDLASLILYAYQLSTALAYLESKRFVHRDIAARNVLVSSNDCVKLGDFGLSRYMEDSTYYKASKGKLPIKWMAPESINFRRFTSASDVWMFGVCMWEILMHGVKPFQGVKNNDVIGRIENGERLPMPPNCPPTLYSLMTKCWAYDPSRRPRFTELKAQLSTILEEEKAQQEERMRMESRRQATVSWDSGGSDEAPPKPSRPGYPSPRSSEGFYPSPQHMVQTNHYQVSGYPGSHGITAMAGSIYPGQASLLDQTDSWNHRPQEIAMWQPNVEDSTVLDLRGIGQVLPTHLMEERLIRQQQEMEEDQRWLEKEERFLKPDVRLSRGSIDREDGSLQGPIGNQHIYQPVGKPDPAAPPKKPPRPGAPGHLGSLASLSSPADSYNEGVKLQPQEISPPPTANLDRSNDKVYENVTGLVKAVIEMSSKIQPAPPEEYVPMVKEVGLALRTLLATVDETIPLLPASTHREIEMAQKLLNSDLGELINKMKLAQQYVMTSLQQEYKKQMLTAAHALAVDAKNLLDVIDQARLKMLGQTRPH
Sequence of Albumin (Bos taurus) (P02769 whole entry, looked up): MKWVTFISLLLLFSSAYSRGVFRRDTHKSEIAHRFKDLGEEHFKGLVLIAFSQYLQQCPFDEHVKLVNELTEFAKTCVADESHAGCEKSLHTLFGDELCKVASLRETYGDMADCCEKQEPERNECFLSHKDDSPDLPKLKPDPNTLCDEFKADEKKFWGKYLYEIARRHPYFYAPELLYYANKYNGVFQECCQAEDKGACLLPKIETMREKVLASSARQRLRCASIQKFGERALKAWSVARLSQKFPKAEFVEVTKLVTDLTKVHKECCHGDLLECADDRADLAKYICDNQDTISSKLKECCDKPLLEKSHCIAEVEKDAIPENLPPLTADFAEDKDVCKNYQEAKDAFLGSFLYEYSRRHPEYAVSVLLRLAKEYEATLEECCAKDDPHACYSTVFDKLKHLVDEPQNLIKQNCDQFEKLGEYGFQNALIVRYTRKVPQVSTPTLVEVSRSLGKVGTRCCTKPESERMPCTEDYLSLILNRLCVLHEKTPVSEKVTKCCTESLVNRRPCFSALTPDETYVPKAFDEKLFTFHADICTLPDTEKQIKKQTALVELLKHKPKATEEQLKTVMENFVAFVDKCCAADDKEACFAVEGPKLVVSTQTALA
Sequence of Follistatin (Homo sapiens) (P19883 whole entry, looked up): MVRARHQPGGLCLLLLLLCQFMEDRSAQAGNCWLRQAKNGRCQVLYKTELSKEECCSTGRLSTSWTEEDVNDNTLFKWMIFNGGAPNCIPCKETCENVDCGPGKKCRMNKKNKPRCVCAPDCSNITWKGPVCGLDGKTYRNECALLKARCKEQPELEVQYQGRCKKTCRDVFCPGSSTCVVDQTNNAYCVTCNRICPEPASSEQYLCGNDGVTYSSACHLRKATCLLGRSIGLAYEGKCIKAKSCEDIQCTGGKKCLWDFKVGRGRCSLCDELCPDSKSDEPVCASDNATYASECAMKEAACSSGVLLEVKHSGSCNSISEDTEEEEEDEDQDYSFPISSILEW

SMILES | composite z-score (Albumin (Bos taurus)) | composite Z-score [1] | composite z-score [2] | composite z-score [3] | composite z-score [4] | composite z-score [5] | composite z-score [6] | composite z-score (Sam68 (KHDRBS1)) | composite z-score [7] | composite z-score [8] | composite z-score [9] | composite z-score [10] | composite z-score [11] | composite z-score [12] | composite z-score [13] | composite z-score [14] | z-score [15] | composite z-score (Lefty1) | composite z-score [16] | z-score [17]
O=C1[C@H]2[C@H]3[C@H](O)[C@H](O)CC(=NOCc4ccccc4)[C@@H]3CC[C@H]2C(=O)N1c1cccc(Oc2ccccc2)c1 | 0.446 | 0.0894 (inactive) | -0.119 | -0.147 | 0.146 | 0.536 | 0.397 | 1.32 | 0.0204 | 0.335 | 0.695 | 0.452 | 0.0881 | 0.96 | 0.248 | 0.184 | 0.578 | 0.687 | 0.315 | 0.245 (inactive)
COc1cccc([C@H](O)Cn2cc(-c3ccc(CON=C(C)C)cc3)nn2)c1 | 0.212 | -0.511 (inactive) | -0.0647 | 0.127 | -0.0261 | -0.011 | -0.169 | -0.937 | 0.0083 | -2.65 | 0.0043 | -1.15 | -0.351 | -1.01 | -0.46 | -0.153 | -0.442 | -0.324 | -0.3 | 0.278 (inactive)
O=C1[C@H]2[C@H]3[C@H](O)[C@H](O)CC(=NOCc4ccccc4)[C@H]3CC[C@H]2C(=O)N1C1CCCCC1 | 0.487 | 0.447 (inactive) | -0.0744 | -0.14 | 0.505 | 0.596 | -0.438 | 0.734 | 0.318 | 0.921 | 0.992 | 0.944 | 0.041 | 1 | 0.28 | 0.479 | 0.436 | 0.355 | 0.971 | 0.18 (inactive)
CC(C)=CCCC(C)=CCON=C1C[C@@H](O)[C@@H](O)[C@@H]2[C@@H]3C(=O)N([C@@H](C)c4ccccc4)C(=O)[C@@H]3CC[C@@H]12 | 0.0686 | -0.283 (inactive) | -0.0311 | -0.0194 | 0.043 | 0.157 | 0.0404 | 0.121 | 1.04 | 0.6 | 0.509 | 0.499 | 0.276 | 0.297 | 0.462 | 0.58 | -0.569 | 0.6 | 0.0833 | 0.391 (inactive)
COC(=O)CC=C[C@@H](C)[C@@H](C=NOC(C)CN1CCCc2nc(C)c(C)cc21)NS(=O)(=O)c1ccc(C)cc1 (stereo not given in full) | -0.515 | 0.964 (inactive) | 0.033 | 0.0098 | -0.19 | 0.726 | 0.416 | 1.14 | 0.641 | 0.0308 | 2.64 | 0.549 | 0.299 | 0.451 | 0.789 | 0.533 | 0.835 | 0.765 | 0.11 | 0.679 (inactive)
CO[C@H]1COC(=O)CC=C[C@H](C)[C@H](OC)COC(=O)[C@@H](C)NC(=O)CC=C[C@@H]1C | -0.487 | -0.347 (inactive) | -0.0319 | -0.164 | -0.54 | 1.95 | -0.0788 | -0.445 | 1.49 | -0.898 | 0.491 | -1.08 | 0.764 | -2.18 | 1.23 | 1.47 | -0.838 | 1.52 | -0.206 | 1.14 (inactive)
CO[C@@H]1COC(=O)[C@H](COCc2ccccc2)NC(=O)CC=C[C@@H](C)[C@H](OC)COC(=O)[C@@H](C)NC(=O)CC=C[C@H]1C | -0.764 | -0.0478 (inactive) | 0.127 | -0.126 | -0.557 | -0.887 | -0.184 | 0.0125 | 1.02 | -3.28 | -1.39 | -1.64 | -0.474 | -1.65 | 1.07 | 1.16 | 1.27 | 0.979 | -0.999 | -0.963 (inactive)
C=C(C)C(=O)OC[C@H]1CN2[C@@H](CC[C@@H](C)[C@@H]2c2ccc(Br)cc2)C(=O)O1 | -0.625 | 0.27 (inactive) | -0.0362 | -0.104 | 0.079 | 0.379 | 0.318 | 0.428 | 0.698 | -0.426 | 2.44 | 0.0456 | -0.174 | -0.613 | 0.489 | 0.108 | 0.47 | 0.264 | -0.034 | -2.88 (inactive)
CON=C[C@@H](OC)[C@H](C)C=CCC(=O)OC | -0.518 | 0.0575 (inactive) | -0.0014 | -0.201 | -0.312 | 0.157 | -0.195 | -0.258 | 0.231 | -0.105 | 1.66 | 0.158 | -0.069 | -1.5 | 0.0902 | 0.0231 | -0.223 | 0.0713 | -0.115 | -0.982 (inactive)
CC(C)[C@@H](OCc1ccccc1)[C@H](C)CON=C1[C@H]2CCn3c(=O)n(-c4ccccc4)c(=O)n3[C@H]2[C@H](O)[C@@H]2O[C@H]12 | 0.667 | 0.382 (inactive) | -0.0072 | -0.0527 | -0.0291 | 0.476 | -0.219 | 0.593 | 0.427 | -0.0949 | 2.57 | 0.246 | 0.0884 | -0.0016 | 0.759 | 0.324 | -0.139 | 0.689 | 0.192 | 0.0981 (inactive)
COc1ccc(COC(=O)NN=C2C[C@@H](O)[C@@H](O)[C@@H]3[C@@H]4C(=O)N(C[C@@H]5CCCO5)C(=O)[C@@H]4CC[C@H]23)cc1 | 0.533 | -0.713 (inactive) | 0.0562 | -0.0811 | -0.283 | 0.121 | -0.341 | -0.624 | 0.144 | -0.826 | -0.156 | -0.309 | 0.0444 | -0.269 | -1.13 | -0.902 | -0.252 | -1.1 | 0.128 | 0.917 (inactive)
